The first assay concerns the target PRR3. Briefly: pooled miR-30 sensor sort-seq; sequence = guide strand. The conditions noted are these: shRNA.
Sequence TCGAGGGTTTCTCTGTTCCTTG gave a sensor-assay potency score (higher = more potent) of -0.785.
For the sequence TAACTCTGCACCAGTCACCCAA, the sensor-assay potency score (higher = more potent) was -0.887.
Sequence TGATCCTGGAGGACCTCTGTGA yielded a sensor-assay potency score (higher = more potent) of -0.51.
TCCTTGTGAAAGCTTCCCCTGG gave a sensor-assay potency score (higher = more potent) of -1.31.
In turn, TTTTTGGCAAAATGTCGGCAGA showed a sensor-assay potency score (higher = more potent) of -1.27.
On the same count and under the same terms, the value for TTCTTGATAAGAGACCAGCTTT was -0.745.
In the case of TTGATAAGAGACCAGCTTTTGA, the sensor-assay potency score (higher = more potent) is -1.38.
TTTGTCTTCCATAACCTGGGGG: the sensor-assay potency score (higher = more potent) came to 0.295.
Still for that read-out and setting: then TCTGCATTGACTCCCCACCAAC, with -1.61.
The sequence TAGGAAGTAACTCTGCACCAGT registered a sensor-assay potency score (higher = more potent) of -0.0951.
Still for that read-out and setting: the value for TTGTCTTCCATAACCTGGGGGT was -0.114; that for TCAGTGGTCCCCTTGATCCTGG was -0.862.

In another assay the target is PRR5. Described as above. The settings on record: shRNA.
ATCCTCTAGCTTCACACTGAGG returned a sensor-assay potency score (higher = more potent) of -1.85.
For the sequence ATCTCCGACACAGAGTGCCTGC, the sensor-assay potency score (higher = more potent) is -0.984.
In turn, TAGCTTCACACTGAGGGTGATG returned a sensor-assay potency score (higher = more potent) of -1.08.
For TCGTGGGGTACAGTCTGCTGGG, the sensor-assay potency score (higher = more potent) was -0.767.
In turn, TGGTCCACCAGGTTCTCCGGGC had a sensor-assay potency score (higher = more potent) of -0.928.
The sequence TCTAGCTTCACACTGAGGGTGA registered a sensor-assay potency score (higher = more potent) of 0.389.
The sequence TTCAGAATCCGAGTCCACGGAC gave a sensor-assay potency score (higher = more potent) of -1.2.
Sequence TAGTCCTCAGTCACGCCCCTGG gave a sensor-assay potency score (higher = more potent) of -0.743.
For TGTTGTAGCTCTTGGAGCGCAC, the sensor-assay potency score (higher = more potent) is -0.639.
Turning to TCACTGAAGAAGAAGTCCCAGG, the sensor-assay potency score (higher = more potent) is -0.956.
TTCTGTCCCTCATAGAAGCGAA: the sensor-assay potency score (higher = more potent) was -1.06.
TTGTGGATGCTGTTCCAGGTGG had a sensor-assay potency score (higher = more potent) of -1.05.

The next assay has as its target PRRX2. The description is as above. The conditions noted are these: shRNA.
As for TTCCTGCGGAACTTGGCGCGGC, the sensor-assay potency score (higher = more potent) was -0.664.
Still for that read-out and setting: then TCGCTGAGGTTGACGCGCCGGG, with -1; and TTTTCTATTGCTGTCCACCCAG, with -0.328.
With TAGGGGGACGAGGCTGTCCAGG, the sensor-assay potency score (higher = more potent) was -1.31.
Consider TAGGACTTGAGCAGCGAGGCAG, for which the sensor-assay potency score (higher = more potent) is -0.751.
Consider TTGGCCTTGAGACGGAGGCTGG, for which the sensor-assay potency score (higher = more potent) is -0.803.
TAGGGTGGCACTGTGCTGTAGG came in with a sensor-assay potency score (higher = more potent) of 0.726.
Take TTGGTTTTAATACACAAACTAA: the sensor-assay potency score (higher = more potent) is -1.05.
In the case of TTGAGCAGCGAGGCAGAGCGGC, the sensor-assay potency score (higher = more potent) is -1.11.
TTCTTCTTCCGCTTGGCGGCGC registered a sensor-assay potency score (higher = more potent) of -0.268.
In the case of ATAATCTGGACTCAGGGCGGTG, the sensor-assay potency score (higher = more potent) was -1.16.
TTTCTATTGCTGTCCACCCAGG yielded a sensor-assay potency score (higher = more potent) of -1.08.
Further: reference of the scale not given here.
